# Results as given in paper PMC7862700, “An all-to-all approach to the identification of sequence-specific readers for epigenetic DNA modifications on cytosine”.
# How the values were obtained:
# Assay in all cases: DAPPL (digital affinity profiling via proximity ligation, sequencing); 10 mM Tris-HCl pH 7.5, 50 mM NaCl, 1 mM DTT, 4% glycerol, room temperature, 30 min; GST-TFs on glutathione beads, 16-mer random dsDNA library, 0.1% formaldehyde crosslink after washing; high values mean tight binding
# FLI1 = molecular target: T1, FLI1 (Homo sapiens, UniProt Q01543 1-452); conditions: protein: recombinant; tags: N-terminal GST; dsDNA, one strand shown
# T1 sequence: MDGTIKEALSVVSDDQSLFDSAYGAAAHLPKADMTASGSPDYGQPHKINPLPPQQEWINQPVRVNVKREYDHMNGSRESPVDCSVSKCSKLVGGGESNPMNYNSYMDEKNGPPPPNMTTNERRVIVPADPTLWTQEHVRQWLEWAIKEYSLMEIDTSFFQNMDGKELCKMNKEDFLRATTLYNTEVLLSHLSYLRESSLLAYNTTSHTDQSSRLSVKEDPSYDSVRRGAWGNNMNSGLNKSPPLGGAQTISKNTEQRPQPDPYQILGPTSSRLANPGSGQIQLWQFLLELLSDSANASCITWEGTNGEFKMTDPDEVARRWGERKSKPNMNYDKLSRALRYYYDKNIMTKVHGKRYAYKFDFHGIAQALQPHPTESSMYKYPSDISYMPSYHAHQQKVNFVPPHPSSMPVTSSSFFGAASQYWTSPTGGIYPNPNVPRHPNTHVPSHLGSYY
# Summary of the method: (§1)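 A tag-only sample was pooled with DNA-barcoded human transcription factors that had been expressed in yeast as GST fusions and captured on glutathione beads. The pools were incubated for 30 min at room temperature with 200 nmole of a random double-stranded 16-mer DNA library in Tris/NaCl/DTT/glycerol buffer, then washed, crosslinked with 0.1% formaldehyde, proximity-ligated (BsaI/T4 ligase, 1 h, 37 °C), PCR-amplified and sequenced on an Illumina NextSeq500. Binding signal is each hexamer's read frequency for a factor divided by its frequency for the tag-only sample.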
# ELK1 = molecular target: T2, ELK1 (Homo sapiens, UniProt P19419 1-428); conditions: protein: recombinant; tags: N-terminal GST; dsDNA, one strand shown
# T2 sequence: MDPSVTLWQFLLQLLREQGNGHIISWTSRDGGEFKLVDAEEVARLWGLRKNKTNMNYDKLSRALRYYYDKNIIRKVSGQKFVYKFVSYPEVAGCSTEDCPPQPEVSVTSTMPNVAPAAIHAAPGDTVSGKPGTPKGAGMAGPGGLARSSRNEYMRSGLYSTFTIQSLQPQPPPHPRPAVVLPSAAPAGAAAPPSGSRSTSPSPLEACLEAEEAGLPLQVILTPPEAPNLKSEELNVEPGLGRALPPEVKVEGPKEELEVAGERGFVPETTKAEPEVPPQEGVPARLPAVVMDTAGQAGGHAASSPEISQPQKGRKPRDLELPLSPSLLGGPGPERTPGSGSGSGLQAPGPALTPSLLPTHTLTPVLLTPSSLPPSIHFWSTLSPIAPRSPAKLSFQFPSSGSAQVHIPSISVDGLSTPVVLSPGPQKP
# Summary of the method: as §1
# GABPA = molecular target: T3, GABPA (Homo sapiens, UniProt Q06546 1-454); conditions: protein: recombinant; tags: N-terminal GST; dsDNA, one strand shown
# T3 sequence: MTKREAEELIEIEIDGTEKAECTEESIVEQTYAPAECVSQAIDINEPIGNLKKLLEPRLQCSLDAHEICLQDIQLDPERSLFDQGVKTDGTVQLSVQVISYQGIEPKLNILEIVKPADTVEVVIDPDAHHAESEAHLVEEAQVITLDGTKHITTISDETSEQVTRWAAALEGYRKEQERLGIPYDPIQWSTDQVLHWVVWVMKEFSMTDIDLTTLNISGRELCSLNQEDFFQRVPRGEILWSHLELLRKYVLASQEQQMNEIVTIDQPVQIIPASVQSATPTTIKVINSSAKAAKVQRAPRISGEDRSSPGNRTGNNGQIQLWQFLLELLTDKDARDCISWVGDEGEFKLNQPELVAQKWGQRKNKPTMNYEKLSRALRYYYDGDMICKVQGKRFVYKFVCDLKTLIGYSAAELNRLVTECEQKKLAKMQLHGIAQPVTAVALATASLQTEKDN
# Summary of the method: as §1
# ERG = molecular target: T4, ERG (Homo sapiens, UniProt P11308 1-479); conditions: protein: recombinant; tags: N-terminal GST; dsDNA, one strand shown
# T4 sequence: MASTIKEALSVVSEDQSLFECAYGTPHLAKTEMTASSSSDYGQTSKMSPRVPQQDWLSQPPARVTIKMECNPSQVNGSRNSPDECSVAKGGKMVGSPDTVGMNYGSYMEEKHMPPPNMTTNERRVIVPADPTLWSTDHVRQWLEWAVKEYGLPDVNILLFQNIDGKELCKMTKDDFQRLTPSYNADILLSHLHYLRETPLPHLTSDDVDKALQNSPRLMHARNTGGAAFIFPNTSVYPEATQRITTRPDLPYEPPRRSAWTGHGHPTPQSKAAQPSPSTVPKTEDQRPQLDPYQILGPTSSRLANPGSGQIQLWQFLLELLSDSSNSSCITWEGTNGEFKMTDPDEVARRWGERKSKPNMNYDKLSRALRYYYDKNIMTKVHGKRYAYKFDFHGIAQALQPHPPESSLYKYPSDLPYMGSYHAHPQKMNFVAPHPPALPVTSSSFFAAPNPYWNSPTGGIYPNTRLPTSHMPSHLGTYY
# Summary of the method: as §1
# ELF1 = ELF1 (Homo sapiens, UniProt P32519 1-619); conditions: protein: recombinant; tags: N-terminal GST; dsDNA, one strand shown
# ELF1, sequence (P32519 whole entry): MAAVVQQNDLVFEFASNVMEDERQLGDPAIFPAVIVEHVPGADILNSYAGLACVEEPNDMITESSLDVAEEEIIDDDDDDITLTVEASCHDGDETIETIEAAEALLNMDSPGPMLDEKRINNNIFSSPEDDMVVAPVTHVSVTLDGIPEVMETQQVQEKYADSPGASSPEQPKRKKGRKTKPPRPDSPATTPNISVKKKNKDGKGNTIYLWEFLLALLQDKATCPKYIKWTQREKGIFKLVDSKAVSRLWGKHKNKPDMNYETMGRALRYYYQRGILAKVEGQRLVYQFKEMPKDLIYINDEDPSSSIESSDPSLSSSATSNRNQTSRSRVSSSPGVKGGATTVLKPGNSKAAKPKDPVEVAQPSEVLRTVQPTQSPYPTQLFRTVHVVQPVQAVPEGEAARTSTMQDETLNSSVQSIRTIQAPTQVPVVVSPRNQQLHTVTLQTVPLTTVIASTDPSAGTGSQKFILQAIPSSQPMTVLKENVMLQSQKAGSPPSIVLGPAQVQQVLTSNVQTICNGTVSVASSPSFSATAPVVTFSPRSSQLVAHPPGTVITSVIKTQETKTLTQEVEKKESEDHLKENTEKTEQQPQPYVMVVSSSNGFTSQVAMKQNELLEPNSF
# Summary of the method: as §1
# EHF = molecular target: T5, EHF (Homo sapiens, UniProt Q9NZC4 1-300); conditions: protein: recombinant; tags: N-terminal GST; dsDNA, one strand shown
# T5 sequence: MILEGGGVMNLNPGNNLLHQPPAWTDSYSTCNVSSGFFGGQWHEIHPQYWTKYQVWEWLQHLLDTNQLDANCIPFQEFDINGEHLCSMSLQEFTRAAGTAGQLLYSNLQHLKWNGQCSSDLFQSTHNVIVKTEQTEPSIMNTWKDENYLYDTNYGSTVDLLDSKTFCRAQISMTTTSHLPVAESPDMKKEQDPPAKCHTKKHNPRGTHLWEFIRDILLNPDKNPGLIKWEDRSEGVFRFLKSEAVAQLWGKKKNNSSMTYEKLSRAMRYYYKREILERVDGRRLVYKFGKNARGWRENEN
# Summary of the method: as §1
# SPI1 = SPI1 (Homo sapiens, UniProt P17947 1-270); conditions: protein: recombinant; tags: N-terminal GST; dsDNA, one strand shown
# Summary of the method: as §1
# SPIB = SPIB (Homo sapiens, UniProt Q01892 1-262); conditions: protein: recombinant; tags: N-terminal GST; dsDNA, one strand shown
# SPIB, sequence (Q01892 whole entry): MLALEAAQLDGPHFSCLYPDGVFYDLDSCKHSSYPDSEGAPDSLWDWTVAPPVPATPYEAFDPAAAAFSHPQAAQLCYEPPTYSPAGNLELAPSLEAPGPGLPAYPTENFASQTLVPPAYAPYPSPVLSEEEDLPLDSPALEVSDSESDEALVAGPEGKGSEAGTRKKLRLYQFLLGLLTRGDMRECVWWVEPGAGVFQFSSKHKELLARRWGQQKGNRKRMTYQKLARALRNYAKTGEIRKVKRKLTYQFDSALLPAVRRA
# Summary of the method: as §1
# ELK3 = molecular target: T6, ELK3 (Homo sapiens, UniProt P41970 1-407); conditions: protein: recombinant; tags: N-terminal GST; dsDNA, one strand shown
# T6 sequence: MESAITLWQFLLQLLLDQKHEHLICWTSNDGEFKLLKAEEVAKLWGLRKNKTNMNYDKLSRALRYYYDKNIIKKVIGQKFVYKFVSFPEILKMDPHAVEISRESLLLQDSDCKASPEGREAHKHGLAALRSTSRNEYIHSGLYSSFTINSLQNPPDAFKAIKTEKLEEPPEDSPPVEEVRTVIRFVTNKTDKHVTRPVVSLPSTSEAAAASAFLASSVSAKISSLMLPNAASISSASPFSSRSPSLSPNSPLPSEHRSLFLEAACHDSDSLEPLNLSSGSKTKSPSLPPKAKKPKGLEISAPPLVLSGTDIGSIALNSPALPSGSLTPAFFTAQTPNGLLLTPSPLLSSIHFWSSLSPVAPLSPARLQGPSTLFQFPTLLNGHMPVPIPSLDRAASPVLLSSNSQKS
# Summary of the method: as §1
# FEV = molecular target: T7, FEV (Homo sapiens, UniProt Q99581 1-238); conditions: protein: recombinant; tags: N-terminal GST; dsDNA, one strand shown
# T7 sequence: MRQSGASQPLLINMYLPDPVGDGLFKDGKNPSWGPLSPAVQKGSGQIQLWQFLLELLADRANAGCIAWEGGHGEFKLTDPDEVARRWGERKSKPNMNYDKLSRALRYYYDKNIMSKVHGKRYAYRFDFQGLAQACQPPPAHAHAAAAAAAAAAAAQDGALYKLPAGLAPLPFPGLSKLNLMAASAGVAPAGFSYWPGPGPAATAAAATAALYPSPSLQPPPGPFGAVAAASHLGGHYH
# Summary of the method: as §1
# ETV5 = ETV5 (Homo sapiens, UniProt P41161 1-510); conditions: protein: recombinant; tags: N-terminal GST; dsDNA, one strand shown
# ETV5, sequence (P41161 whole entry): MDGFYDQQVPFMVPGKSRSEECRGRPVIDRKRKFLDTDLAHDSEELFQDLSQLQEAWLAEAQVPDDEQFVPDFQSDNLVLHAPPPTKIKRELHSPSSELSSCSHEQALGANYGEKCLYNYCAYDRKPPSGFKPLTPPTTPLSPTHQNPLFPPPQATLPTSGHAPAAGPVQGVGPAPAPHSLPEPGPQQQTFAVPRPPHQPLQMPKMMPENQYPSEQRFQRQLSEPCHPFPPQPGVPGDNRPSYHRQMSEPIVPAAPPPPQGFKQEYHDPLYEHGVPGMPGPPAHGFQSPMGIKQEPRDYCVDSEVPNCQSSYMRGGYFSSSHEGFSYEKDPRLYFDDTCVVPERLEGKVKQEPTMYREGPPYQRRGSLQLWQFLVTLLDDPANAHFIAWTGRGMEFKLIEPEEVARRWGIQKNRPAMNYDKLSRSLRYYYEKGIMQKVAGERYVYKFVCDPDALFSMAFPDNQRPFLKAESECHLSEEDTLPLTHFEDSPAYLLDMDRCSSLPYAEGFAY
# Summary of the method: as §1
# HSF1 = HSF1 (Homo sapiens, UniProt Q00613 1-529); conditions: protein: recombinant; tags: N-terminal GST; chain copies: 3; dsDNA, one strand shown
# HSF1, sequence (Q00613 whole entry): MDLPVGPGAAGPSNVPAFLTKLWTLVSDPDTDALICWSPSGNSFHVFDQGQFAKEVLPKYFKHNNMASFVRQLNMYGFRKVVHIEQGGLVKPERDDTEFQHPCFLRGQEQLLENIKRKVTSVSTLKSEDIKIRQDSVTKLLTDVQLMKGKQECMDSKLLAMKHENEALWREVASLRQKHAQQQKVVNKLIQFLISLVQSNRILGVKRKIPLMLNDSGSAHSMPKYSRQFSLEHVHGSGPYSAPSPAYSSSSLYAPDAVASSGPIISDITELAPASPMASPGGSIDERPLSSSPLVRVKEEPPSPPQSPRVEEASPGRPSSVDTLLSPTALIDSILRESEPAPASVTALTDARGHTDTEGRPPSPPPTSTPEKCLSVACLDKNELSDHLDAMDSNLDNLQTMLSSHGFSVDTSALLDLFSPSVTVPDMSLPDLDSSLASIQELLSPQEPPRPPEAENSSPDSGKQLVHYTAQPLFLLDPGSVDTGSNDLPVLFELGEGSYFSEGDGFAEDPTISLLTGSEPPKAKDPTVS
# Summary of the method: as §1
# SPIC = molecular target: T8, SPIC (Homo sapiens, UniProt Q8N5J4 1-248); conditions: protein: recombinant; tags: N-terminal GST; dsDNA, one strand shown
# T8 sequence: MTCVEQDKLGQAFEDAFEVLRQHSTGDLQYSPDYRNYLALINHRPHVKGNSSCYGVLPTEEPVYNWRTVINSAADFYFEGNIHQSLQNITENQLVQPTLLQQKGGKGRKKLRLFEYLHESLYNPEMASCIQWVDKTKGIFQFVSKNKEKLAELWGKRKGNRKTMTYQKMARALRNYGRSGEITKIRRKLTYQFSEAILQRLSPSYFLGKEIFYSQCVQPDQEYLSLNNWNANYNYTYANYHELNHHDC
# Summary of the method: as §1
# ELF4 = ELF4 (Homo sapiens, UniProt Q99607 1-663); conditions: protein: recombinant; tags: N-terminal GST; dsDNA, one strand shown
# ELF4, sequence (Q99607 whole entry): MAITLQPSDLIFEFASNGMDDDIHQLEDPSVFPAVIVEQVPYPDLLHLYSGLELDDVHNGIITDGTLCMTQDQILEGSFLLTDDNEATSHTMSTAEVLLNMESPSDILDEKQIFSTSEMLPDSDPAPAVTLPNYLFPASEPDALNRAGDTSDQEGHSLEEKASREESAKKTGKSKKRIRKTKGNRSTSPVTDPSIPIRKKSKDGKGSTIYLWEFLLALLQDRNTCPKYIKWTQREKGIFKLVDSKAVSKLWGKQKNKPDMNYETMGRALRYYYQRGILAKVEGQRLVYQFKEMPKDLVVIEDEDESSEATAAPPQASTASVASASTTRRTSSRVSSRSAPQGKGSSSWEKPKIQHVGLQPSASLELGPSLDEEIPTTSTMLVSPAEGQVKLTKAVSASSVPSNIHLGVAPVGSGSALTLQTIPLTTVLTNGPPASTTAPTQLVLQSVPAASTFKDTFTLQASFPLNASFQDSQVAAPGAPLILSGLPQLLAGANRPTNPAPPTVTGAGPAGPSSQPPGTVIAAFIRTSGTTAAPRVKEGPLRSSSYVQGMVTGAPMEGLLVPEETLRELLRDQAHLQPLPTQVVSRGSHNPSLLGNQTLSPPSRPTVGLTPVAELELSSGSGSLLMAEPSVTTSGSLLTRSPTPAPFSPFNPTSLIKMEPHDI
# Summary of the method: as §1
# ELK4 = molecular target: T9, ELK4 (Homo sapiens, UniProt P28324-2 1-405); conditions: protein: recombinant; tags: N-terminal GST; dsDNA, one strand shown
# T9 sequence: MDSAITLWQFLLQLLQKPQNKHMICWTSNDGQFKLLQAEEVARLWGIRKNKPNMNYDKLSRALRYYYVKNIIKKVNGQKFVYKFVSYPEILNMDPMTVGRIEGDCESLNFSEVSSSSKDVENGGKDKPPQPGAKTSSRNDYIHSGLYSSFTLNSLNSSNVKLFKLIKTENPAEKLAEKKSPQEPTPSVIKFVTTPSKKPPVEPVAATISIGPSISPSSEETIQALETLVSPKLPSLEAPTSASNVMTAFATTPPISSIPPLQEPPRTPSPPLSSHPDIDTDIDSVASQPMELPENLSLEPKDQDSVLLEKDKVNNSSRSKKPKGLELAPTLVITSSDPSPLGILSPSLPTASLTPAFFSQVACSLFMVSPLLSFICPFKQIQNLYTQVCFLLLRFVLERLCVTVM
# Summary of the method: as §1
# ETV2 = molecular target: T10, ETV2 (Homo sapiens, UniProt O00321 1-342); conditions: protein: recombinant; tags: N-terminal GST; dsDNA, one strand shown
# T10 sequence: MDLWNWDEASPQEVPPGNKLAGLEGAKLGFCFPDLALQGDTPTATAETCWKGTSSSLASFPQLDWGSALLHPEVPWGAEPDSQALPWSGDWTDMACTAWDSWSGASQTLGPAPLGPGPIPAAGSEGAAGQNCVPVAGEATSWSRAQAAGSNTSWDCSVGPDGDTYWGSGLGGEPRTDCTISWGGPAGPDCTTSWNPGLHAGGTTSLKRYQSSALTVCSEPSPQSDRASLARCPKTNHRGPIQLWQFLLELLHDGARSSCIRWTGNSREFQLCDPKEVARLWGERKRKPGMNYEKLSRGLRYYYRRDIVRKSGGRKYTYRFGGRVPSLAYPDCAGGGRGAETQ
# Summary of the method: as §1
# ELF3 = molecular target: T11, ELF3 (Homo sapiens, UniProt P78545 1-371); conditions: protein: recombinant; tags: N-terminal GST; dsDNA, one strand shown
# T11 sequence: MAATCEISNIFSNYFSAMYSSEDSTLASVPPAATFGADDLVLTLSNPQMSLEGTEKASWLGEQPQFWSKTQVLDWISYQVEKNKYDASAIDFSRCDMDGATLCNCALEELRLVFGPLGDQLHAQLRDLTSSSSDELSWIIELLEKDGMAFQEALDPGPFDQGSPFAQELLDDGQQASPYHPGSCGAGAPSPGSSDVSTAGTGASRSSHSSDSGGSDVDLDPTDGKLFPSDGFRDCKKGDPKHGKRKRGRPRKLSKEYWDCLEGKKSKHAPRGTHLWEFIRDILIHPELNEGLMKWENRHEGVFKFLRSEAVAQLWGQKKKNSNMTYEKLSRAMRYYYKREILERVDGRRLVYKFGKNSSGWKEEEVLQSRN
# Summary of the method: as §1
# CRX = CRX (Homo sapiens, UniProt O43186 1-299); conditions: protein: recombinant; tags: N-terminal GST; dsDNA, one strand shown
# CRX, sequence (O43186 whole entry): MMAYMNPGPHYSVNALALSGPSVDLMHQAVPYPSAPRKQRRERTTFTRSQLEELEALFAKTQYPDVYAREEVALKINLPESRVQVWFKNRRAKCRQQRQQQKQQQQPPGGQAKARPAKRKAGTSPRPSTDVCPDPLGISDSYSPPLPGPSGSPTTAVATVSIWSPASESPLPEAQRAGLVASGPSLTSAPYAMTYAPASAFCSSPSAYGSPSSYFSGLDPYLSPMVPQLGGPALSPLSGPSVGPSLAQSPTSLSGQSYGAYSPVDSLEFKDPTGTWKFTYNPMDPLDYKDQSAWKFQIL
# Summary of the method: as §1
# ETV1 = ETV1 (Homo sapiens, UniProt P50549 1-477); conditions: protein: recombinant; tags: N-terminal GST; dsDNA, one strand shown
# ETV1, sequence (P50549 whole entry): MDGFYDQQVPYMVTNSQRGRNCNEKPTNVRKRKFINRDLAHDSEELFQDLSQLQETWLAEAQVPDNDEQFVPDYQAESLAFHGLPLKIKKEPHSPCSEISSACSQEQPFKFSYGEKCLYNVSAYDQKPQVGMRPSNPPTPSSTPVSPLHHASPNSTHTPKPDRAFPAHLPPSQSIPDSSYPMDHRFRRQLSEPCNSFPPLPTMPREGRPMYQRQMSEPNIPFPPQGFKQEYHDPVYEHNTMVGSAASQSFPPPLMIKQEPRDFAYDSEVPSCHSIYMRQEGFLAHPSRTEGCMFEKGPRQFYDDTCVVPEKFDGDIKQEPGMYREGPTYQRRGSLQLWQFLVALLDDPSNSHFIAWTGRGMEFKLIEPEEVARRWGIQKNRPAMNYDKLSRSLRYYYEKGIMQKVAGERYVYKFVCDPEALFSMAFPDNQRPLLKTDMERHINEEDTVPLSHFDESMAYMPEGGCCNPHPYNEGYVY
# Summary of the method: as §1
sequence,measurement,setting,value
TATAGC,binding signal,FLI1,"1.2 fold enrichment (6-mer frequency, TF over GST control)"
same,binding signal,ELK1,"1.22 fold enrichment (6-mer frequency, TF over GST control)"
same,binding signal,GABPA,"1.26 fold enrichment (6-mer frequency, TF over GST control)"
same,binding signal,ERG,"1.2 fold enrichment (6-mer frequency, TF over GST control)"
same,binding signal,ELF1,"1.21 fold enrichment (6-mer frequency, TF over GST control)"
same,binding signal,EHF,"1.17 fold enrichment (6-mer frequency, TF over GST control)"
same,binding signal,SPI1,"1.16 fold enrichment (6-mer frequency, TF over GST control)"
same,binding signal,SPIB,"1.18 fold enrichment (6-mer frequency, TF over GST control)"
same,binding signal,ELK3,"1.1 fold enrichment (6-mer frequency, TF over GST control)"
same,binding signal,FEV,"1.19 fold enrichment (6-mer frequency, TF over GST control)"
same,binding signal,ETV5,"1.37 fold enrichment (6-mer frequency, TF over GST control)"
same,binding signal,HSF1,"1.17 fold enrichment (6-mer frequency, TF over GST control)"
same,binding signal,SPIC,"1.31 fold enrichment (6-mer frequency, TF over GST control)"
same,binding signal,ELF4,"1.15 fold enrichment (6-mer frequency, TF over GST control)"
same,binding signal,ELK4,"1.29 fold enrichment (6-mer frequency, TF over GST control)"
same,binding signal,ETV2,"1.13 fold enrichment (6-mer frequency, TF over GST control)"
same,binding signal,ELF3,"1.27 fold enrichment (6-mer frequency, TF over GST control)"
same,binding signal,CRX,"1.44 fold enrichment (6-mer frequency, TF over GST control)"
same,binding signal,ETV1,"1.13 fold enrichment (6-mer frequency, TF over GST control)"
